Our source for the composite z-score and z-score values is PubChem BioAssay.

Calls of active or inactive are those of the source.

Test [1] is described as follows: small molecules captured by biotinylated probe aFSTL3 – biochemical, small-molecule microarray, fluorescence 635/667, stem cell growth factor project, primary screen (AID 1064).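 Further: measures binding of the biotinylated anti-FSTL3 antibody to printed compounds.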 The following applies: higher = more signal.
Test [2] can be described thus: binders from COS7 lysate, DM2A8 probe, primary screen, torsin A project, cell lysate, small-molecule microarray, fluorescence 635/667 (AID 1065). The following applies: higher = more signal, COS7 lysate expressing mutant human TOR1A.
Test [3] can be described thus: small molecules captured by biotinylated probe aFGF2 – biochemical, small-molecule microarray, fluorescence 635/667, stem cell growth factor project, primary screen (AID 1067).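 Further: measures binding of biotinylated aFGF2 protein to printed compounds on slides; z-score merges feature fluorescence and signal-to-noise across triplicate slides.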 The note with it: higher = more signal.
A short description of test [4]: small molecules captured by biotinylated probe aFGF10 – biochemical, small-molecule microarray, fluorescence 635/667, stem cell growth factor project, primary screen (AID 1071).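 Further: score merges 667 nm spot intensity and signal to noise from triplicate slides.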 The following applies: higher = more signal.
The target of test [5] is Neurogenic locus notch homolog protein 2 (Homo sapiens) (UniProt Q04721). The test is described as follows: small molecules binding Notch2 protein – biochemical, small-molecule microarray, 635 nm fluorescence, stem cell growth factors, primary screen (AID 1073). The following applies: higher = more signal.
Sequence of Neurogenic locus notch homolog protein 2 (Homo sapiens) (Q04721 whole entry, looked up, canonical isoform): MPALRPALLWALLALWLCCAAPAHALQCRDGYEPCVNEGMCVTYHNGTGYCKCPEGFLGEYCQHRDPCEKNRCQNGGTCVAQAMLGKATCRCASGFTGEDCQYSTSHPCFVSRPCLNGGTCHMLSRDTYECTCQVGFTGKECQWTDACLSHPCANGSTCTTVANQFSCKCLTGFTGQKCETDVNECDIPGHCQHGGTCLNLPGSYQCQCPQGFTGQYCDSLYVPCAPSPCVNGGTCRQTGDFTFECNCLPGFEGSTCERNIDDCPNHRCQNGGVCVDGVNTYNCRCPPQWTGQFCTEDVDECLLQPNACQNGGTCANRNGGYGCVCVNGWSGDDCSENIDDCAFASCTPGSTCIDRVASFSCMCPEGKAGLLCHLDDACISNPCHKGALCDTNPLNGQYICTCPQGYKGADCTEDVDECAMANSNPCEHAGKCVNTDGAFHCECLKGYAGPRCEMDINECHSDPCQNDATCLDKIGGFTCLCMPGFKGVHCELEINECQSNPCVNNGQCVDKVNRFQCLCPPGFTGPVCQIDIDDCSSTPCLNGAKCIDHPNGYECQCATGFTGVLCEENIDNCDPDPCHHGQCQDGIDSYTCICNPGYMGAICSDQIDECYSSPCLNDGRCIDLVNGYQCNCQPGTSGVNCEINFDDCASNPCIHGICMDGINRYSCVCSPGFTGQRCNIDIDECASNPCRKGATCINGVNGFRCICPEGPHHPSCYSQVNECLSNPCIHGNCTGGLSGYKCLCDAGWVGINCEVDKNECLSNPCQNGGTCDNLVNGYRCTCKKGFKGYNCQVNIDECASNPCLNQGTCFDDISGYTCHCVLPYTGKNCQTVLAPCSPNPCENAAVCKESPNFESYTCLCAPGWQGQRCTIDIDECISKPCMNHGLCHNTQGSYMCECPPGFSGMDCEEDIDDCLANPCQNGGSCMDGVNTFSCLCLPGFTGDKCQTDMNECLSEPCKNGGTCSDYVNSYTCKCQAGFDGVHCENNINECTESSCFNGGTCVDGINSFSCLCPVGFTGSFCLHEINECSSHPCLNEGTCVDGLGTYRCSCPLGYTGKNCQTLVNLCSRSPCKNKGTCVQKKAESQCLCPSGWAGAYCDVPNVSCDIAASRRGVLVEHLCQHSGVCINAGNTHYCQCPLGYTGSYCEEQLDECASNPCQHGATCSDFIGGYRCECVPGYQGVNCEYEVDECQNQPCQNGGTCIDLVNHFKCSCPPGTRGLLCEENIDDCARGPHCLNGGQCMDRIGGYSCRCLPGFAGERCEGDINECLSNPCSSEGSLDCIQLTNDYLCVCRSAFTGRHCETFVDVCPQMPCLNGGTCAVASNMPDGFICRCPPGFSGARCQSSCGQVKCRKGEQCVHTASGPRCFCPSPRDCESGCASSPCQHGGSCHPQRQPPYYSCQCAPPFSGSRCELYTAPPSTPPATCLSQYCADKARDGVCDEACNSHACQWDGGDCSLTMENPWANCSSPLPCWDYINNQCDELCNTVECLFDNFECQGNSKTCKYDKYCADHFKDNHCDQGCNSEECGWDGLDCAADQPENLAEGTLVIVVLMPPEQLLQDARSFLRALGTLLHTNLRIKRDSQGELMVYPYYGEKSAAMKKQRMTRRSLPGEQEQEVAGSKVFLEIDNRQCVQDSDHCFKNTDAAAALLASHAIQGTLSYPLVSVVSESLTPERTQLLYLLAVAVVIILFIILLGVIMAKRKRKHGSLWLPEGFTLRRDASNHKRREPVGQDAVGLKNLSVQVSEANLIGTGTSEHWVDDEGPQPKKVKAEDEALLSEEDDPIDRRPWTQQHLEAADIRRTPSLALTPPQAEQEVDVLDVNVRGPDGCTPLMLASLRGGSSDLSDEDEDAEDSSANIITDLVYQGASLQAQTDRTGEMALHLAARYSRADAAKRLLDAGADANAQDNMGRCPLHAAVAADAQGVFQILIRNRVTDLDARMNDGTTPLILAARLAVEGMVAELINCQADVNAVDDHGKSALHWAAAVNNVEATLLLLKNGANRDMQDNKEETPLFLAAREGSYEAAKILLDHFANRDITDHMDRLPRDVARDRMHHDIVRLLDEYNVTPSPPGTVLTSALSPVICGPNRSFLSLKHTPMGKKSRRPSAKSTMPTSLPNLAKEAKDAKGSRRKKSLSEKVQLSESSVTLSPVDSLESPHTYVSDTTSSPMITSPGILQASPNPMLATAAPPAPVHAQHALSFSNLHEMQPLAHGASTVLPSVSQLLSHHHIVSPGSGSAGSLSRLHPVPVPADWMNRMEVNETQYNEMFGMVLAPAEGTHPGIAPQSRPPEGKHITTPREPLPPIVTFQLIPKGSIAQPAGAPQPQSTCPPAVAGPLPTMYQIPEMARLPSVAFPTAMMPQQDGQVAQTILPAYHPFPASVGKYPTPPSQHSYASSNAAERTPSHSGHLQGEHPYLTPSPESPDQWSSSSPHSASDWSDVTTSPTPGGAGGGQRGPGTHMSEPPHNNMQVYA
Test [6] deals with Pro-neuregulin-1, membrane-bound isoform (Homo sapiens) (UniProt Q02297). Description: small molecules binding neuregulin-1 protein – biochemical, small-molecule microarray, fluorescence 635/667, psychiatric disease protein project, primary screen (AID 1075).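 Further: score combines 667 nm spot fluorescence with signal to noise.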 The note with it: NRG1 binding, 635 nm fluorescence, higher = more signal.
Sequence of Pro-neuregulin-1, membrane-bound isoform (Homo sapiens) (Q02297 whole entry, looked up, the tested form may be a part, canonical isoform): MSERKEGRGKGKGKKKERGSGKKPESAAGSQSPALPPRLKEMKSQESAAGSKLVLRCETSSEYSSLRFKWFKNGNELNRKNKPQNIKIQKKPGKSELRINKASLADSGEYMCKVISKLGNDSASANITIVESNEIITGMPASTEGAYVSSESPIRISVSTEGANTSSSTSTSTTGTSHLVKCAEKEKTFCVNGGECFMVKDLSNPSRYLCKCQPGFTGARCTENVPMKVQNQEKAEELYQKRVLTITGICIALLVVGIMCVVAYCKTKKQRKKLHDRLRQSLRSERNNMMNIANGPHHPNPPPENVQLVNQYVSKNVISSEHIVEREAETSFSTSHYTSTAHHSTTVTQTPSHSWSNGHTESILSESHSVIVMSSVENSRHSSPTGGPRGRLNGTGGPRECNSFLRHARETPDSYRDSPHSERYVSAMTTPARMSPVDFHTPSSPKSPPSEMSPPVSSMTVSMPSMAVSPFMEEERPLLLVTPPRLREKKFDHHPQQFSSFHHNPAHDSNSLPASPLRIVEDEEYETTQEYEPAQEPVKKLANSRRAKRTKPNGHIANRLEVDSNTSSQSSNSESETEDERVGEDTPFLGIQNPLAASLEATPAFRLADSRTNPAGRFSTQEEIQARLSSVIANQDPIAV
Test [7] has as its system Neuregulin-1 EGF-like domain. Description: small molecules binding NRG1 EGF domain – biochemical, small-molecule microarray, 635 nm fluorescence, primary screen (AID 1081).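 Further: binding of the protein to compounds printed on small-molecule microarray slides.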 The note with it: higher = more signal.
The nature of test [8]: FRG1 expression reporter modulators in myotubes – cell-based, C2C12 myotubes, firefly/Renilla luciferase, luminescence, FRG1 inhibition for FSHD, primary screen (AID 1084). The following applies: FRG1 promoter luciferase, higher = more signal, called active from +8 up or from −8 down.
A short description of test [9]: small molecules captured by biotinylated probe aFST – biochemical, small-molecule microarray, fluorescence 635/667, stem cell growth factor project, primary screen (AID 1086).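 Further: score merges 667 nm fluorescence with signal-to-noise of each printed compound spot.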 The following applies: higher = more signal.
Test [10] is described as follows: binders of probe aHhip on microarray, primary screen, stem cell growth factor project, biochemical, small-molecule microarray, fluorescence 635/667 (AID 1087).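 Further: score merges spot fluorescence at 667nm with spot signal to noise ratio.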 The following applies: higher = more signal.
In test [11] the test system is PRMT1 (protein arginine N-methyltransferase 1). Description: small molecules binding arginine methyltransferase PRMT1 – biochemical, small-molecule microarray, 635 nm fluorescence, primary screen (AID 1088).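 Further: binding of Prmt1 protein to compounds spotted on small-molecule microarray slides.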 The following applies: higher = more signal.
A short description of test [12]: growth effects on S. cerevisiae YJM789 – YJM789 clinical isolate, OD600, 24 h, basal, primary screen (AID 1089).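 Further: growth of clinical yeast isolate S. cerevisiae YJM 789 seeded 1000 cells per well; test concentration not given here.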 The note with it: higher = more signal, called active from +8 up or from −8 down.
Test [13] is described as follows: S. pombe growth modifiers, basal conditions – strain 972, OD600, 24 h, no modulator, primary screen (AID 1090).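 Further: basal condition with compound alone and no growth modifier present; test concentration not given here.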 The note with it: S. pombe 972 growth, higher = more signal, called active from +8 up or from −8 down.
Test [14] is described as follows: budding yeast growth modifiers under rapamycin – strain BY4716, OD600, 96 h, primary screen (AID 1091). Further: test concentration not given here. The following applies: S. cerevisiae BY4716 + rapamycin, higher = more signal, called active from +8 up or from −8 down.
Test [15] has as its target Torsin-1A-interacting protein 2 (Homo sapiens) (UniProt Q8NFQ8). The test is described as follows: small molecules binding lysate-expressed LULL1 – cell lysate, human LULL1 lysate, 635/667 nm fluorescence, primary screen (AID 1092).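 Further: probe is lysate of COS7 cells overexpressing human LULL1; score merges per-feature 667 nm fluorescence with signal-to-noise.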 The following applies: small-molecule microarray, hLULL1 lysate binding, 635 nm fluorescence; higher = more signal.
Test [16] is described as follows: optical density change of DRC41 E. coli – strain DRC41, OD650, 24 h, E. coli filamentation project, primary screen (AID 1093).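 Further: MC1000 strain lacking acrAB efflux and sulA so SOS filamentation is blocked; test concentration not given here.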 The following applies: E. coli DRC41 growth, higher = more signal, called active from +8 up or from −8 down.
Test [17] in a line: probe aLefty2 binding to arrayed compounds – biochemical, biotinylated probe, 635/667 nm fluorescence, primary screen (AID 1094).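 Further: score merges spot fluorescence near 667 nm with spot signal-to-noise ratio.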 The following applies: small-molecule microarray, higher = more signal.
Test [18] relates to Noggin (protein binding on small-molecule microarray). The test is described as follows: small molecules binding Noggin protein – biochemical, 635/667 nm fluorescence, primary screen (AID 1095).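 Further: score merges 667 nm feature fluorescence with signal to noise over triplicate slides.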 The note with it: 635 nm fluorescence, higher = more signal.
Test [19] deals with Neurogenic locus notch homolog protein 3 (Homo sapiens) (UniProt Q9UM47). The test is described as follows: small molecules binding NOTCH3 protein – biochemical, 635/667 nm fluorescence, primary screen (AID 1096). The following applies: small-molecule microarray, 635 nm fluorescence, higher = more signal.
Test [20] in a line: probe aEGFR binding to arrayed compounds – biochemical, biotinylated probe, 635/667 nm fluorescence, primary screen (AID 1097).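 Further: probe is a biotinylated anti-EGFR antibody binding compounds printed on slides; score combines fluorescence near 667 nm and signal to noise of each spot.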 The note with it: small-molecule microarray, higher = more signal.

Sequence of Torsin-1A-interacting protein 2 (Homo sapiens) (Q8NFQ8 whole entry, looked up): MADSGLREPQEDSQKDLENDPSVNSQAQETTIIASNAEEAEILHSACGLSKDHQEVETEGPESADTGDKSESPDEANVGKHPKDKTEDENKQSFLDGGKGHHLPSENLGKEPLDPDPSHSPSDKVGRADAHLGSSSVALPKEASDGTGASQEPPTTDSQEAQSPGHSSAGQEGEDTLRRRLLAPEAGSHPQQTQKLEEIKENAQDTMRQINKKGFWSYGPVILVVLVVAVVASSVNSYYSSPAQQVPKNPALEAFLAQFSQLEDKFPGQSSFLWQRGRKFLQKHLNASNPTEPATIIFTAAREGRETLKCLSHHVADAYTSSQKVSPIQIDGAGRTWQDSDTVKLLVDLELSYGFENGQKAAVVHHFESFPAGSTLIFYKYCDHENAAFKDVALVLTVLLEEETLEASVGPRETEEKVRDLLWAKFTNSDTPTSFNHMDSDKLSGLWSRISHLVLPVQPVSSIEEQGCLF

In the case of `C=CCOC(=O)[C@H]1[C@@H]2C(=O)O[C@@H](c3ccccc3)[C@@H](c3ccccc3)N2[C@@H](c2ccc(OCCOC(=O)[C@H]3C[C@H]4C(=O)N[C@@H](CCCC[N+](C)(C)C)C(=O)N4[C@H]3c3ccc(O)cc3)cc2)[C@]12C(=O)Nc1ccccc12`, the composite z-score is 0.104 in [1]; 0.154 in test [2]; -0.1 in test [3]; 0.276 in test [4]; 0.193 in [5]; 0.06 in test [6]. Besides, the composite z-score in [7] is 1.09; in test [9], 0.357; in test [10] it was -0.608; in test [11], -0.146; in test [15], 1.68; in test [17], 0.126. Besides, the figures for the composite z-score in test [18], in test [19] and in test [20] were 1.08, 0.321 and -0.194, respectively. For the same molecule, the z-score in [8] is 0.131 (inactive); in test [12], -0.193 (inactive); in [13], -2.55 (inactive); in test [14], -1.05 (inactive); in test [16] it was -0.405 (inactive).

Consider `CN(C)CCCC[C@@H]1NC(=O)[C@@H]2C[C@H](C(=O)NCCCCCCN)[C@H](c3ccc(O)cc3)N2C1=O`, for which the composite z-score in test [1] stood at 1.95; in test [2], 0.58; in test [3] it was 0.15; in test [4], 0.727; in test [5], 0.921; in test [6], 1.39. Further, the composite z-score in test [7] stood at 1.44; in test [9], 2.16; in test [10] it was 0.861; in test [11] it was 1.18; in test [15], 2.52; in [17], 0.892. The composite z-score in test [18] is 0.855; in test [19], 0.526; in [20], 0.678. Besides, the z-score is -0.0024 (inactive) in test [8]; 0.377 (inactive) in [12]; -2.04 (inactive) in test [13]; 0.638 (inactive) in test [14]; -0.47 (inactive) in test [16].

In the case of `Cc1ccccc1/C=C/C=O`, the composite z-score in [1] is -0.162; in [2], -0.623; in [3], -0.135; in test [4], -0.0909; in test [5], -1.09; in [6], -0.628. Besides, the composite z-score in test [7] is -0.631; in [9], -0.127; in [10], 0.0957; in test [11], -1.47; in test [15], -0.672; in test [17], -0.13. Also, the composite z-score was -0.13 in test [18], -1.63 in test [19] and -0.307 in test [20]. Besides, the z-score in [8] was 0.258 (inactive); in test [12] it was -1.01 (inactive); in test [13], -3.42 (inactive); in test [14] it was -0.402 (inactive); in test [16], 0.35 (inactive).

`[N-]=[N+]=Nc1ccccc1[C@@H]1OC(c2ccc(OCCCO)cc2)=N[C@]1(CCS(=O)(=O)c1ccccc1)C(=O)N1CCCCC1`: the composite z-score in test [1] stood at 1.78; in [2] it was 1.25; in [3], 0.206; in test [4], 0.77; in test [5], 1.6; in test [6] it was 1.37. For the same molecule, the composite z-score in test [7] is 1.29; in [9] it was 1.18; in test [10], -0.249; in [11] it was 1.56; in test [15] it was 2.83; in [17], 0.799. For the same molecule, the composite z-score was determined as 0.237 in [18], 1.05 in test [19] and 0.292 in test [20]. Moreover, the z-score in test [8] was -1.72 (inactive); in [12], 0.436 (inactive); in test [13] it was 1.15 (inactive); in [14], 2.83 (inactive); in test [16], 0.106 (inactive).

On to `Cc1ccc([C@H]2C(C(=O)O)=C[C@@H](C(C)C)N2S(=O)(=O)c2ccc(C)cc2)cc1`, for which the composite z-score in [1] was -0.0974; in [2], -0.304; in test [3] it was -0.0667; in test [4] it was 0.163; in [5] it was 1.14; in test [6] it was 1.19. Besides, the composite z-score is 1.31 in [7]; 0.384 in test [9]; -0.287 in test [10]; 0.425 in test [11]; 3.51 in test [15]; -0.0598 in [17]. In addition, the composite z-score is -0.0681 in test [18], 0.412 in [19] and -0.0457 in [20]. The z-score in [8] is -1.57 (inactive); in test [12], -0.763 (inactive); in test [13], 0.0459 (inactive); in test [14] it was -0.128 (inactive); in test [16], -0.678 (inactive).
